± gives the standard deviation of the averaged measurements. The full ranking holds about 25,000 sequences; the median of “ln(normalized median fluorescence intensity)” is about 7.9, and the highest 2% start at about 11. This excerpt belongs to a sample that is enriched for the highest values.
These sequences were tested on PfAP2-I AP2 domain 3 (GST-tagged) (assay: gcPBM binding intensity (ln(normalized median fluorescence intensity)); higher = stronger DNA binding).
Method in brief: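 The binding buffer was 1× PBS containing 1% milk, 0.2 mg/ml BSA, 0.5% salmon testes DNA and 0.03% Triton X-100. In it, GST-tagged P. falciparum DNA-binding domains expressed in E. coli were applied for 1 h to an Agilent 4 × 180k array of primer-extended double-stranded 36-bp intergenic genomic probes plus negative controls. Binding intensity, read with Alexa488 anti-GST antibody and a 488 nm scan, is the highest Masliner-normalised natural-log median intensity across replicate spots of either probe orientation.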

Row | Sequence | gcPBM binding intensity (ln)
1 | TTTATGTATTTTTATGCACACATGCGTGGCTTATAT [CACACA_site4374] | 10.79 ± 0.064
2 | ATATGTACGCAAGGTGCACACTGGTGCATTAAAAAA [CACACA_site1801] | 12.1 ± 0.21
3 | TTTCTGTGTTTTGGTTGTACACACGCTACATTATAT [XGTACX_site5669] | 8.53 ± 0.67
4 | ACATACTCAAATAGCACACACATAAATAAAAATGTA [CACACA_site3864] | 8.42 ± 0.099
5 | ACTTATATTATAAATTGTACAAATATTATATTTGGT [XGTACX_site1424] | 7.76 ± 0.54
6 | AAGAAAGACATTACGTGTACCAAACAACCTACCAAC [XGTACX_site4219] | 8.22 ± 0.25
7 | TACACATAATATAATGCATGTGTGATGTATGTTTAA [TGCATGCA_site697] | 8.09 ± 0.66
8 | CATTTTATAAAAAGCACACATATAGTTATATGCACA [CACACA_site3691] | 10.7 ± 0.91
9 | TTATAAATTTAAAAAGTGCATAATAATAACAAAAAG | 11.2 ± 0.67
10 | CTTAAACTTTTAAATACACACATACAGACATACACA [CACACA_site6401] | 8.055 ± 0.021
11 | ACAGAATATTTAATTCAACACACATACATATTTATT [CACACA_site8734] | 7.61 ± 0.52
12 | GTATAATATTTTAATGCACACACACTAATAAAAAAA [CACACA_site8939] | 11.1 ± 0.76
13 | TAAATTATTATCCCCTCACACACAAAAATAAAAAGA [CACACA_site2886] | 8.56 ± 0.25
14 | TAGACAAAATATAATGCACACTATTATTTTTATTTA [CACACA_site5508] | 11 ± 0.73
15 | TATGTTTACATATACGTGCACATGAATGTATACATT [GTGCAC_site9894] | 10.7 ± 0.29
16 | ACCCATTGCTCACGTGCACACATAGAAAAATAATTC [CACACA_site4389] | 10.7 ± 0.16
17 | ACAAGTTTTTTTTTATCACACACAAAAAAAAAAATA [CACACA_site8377] | 7.9 ± 0.44
18 | TAGAAACTATGTAATGCACACCAAAATAAAATTATT [CACACA_site8578] | 10.4 ± 0.33
19 | AACATTTCCTTTCTGTGTACATATAAACCCATCTAT [XGTACX_site2071] | 8.13 ± 0.64
20 | TTATATGCATAAAAACGTACAAAAATGTATTCATGT [XGTACX_site2215] | 8.06 ± 0.52
21 | TTGTATACATAAAATGGTACAGAATATATAATTCTA [XGTACX_site7236] | 7.45 ± 0.61
22 | AATAAAATTTGCGATGCACACAGAATAGCTAATATG [CACACA_site8983] | 7.96 ± 0.57

Row | Sequence | gcPBM binding intensity (ln)
23 | ATTTTTTTATTTTGTGCACACACATAAAAATATATA [CACACA_site762] | 11.1 ± 0.27
24 | TTTTTTTCAATATTTGCACACGATTATAATATTTAA [CACACA_site2237] | 9.415 ± 0.035
25 | TTTTATAAATACACACGTACGTGTGCATAACGTTTT [XGTACX_site3199] | 9.465 ± 0.092
26 | CCGATATAATGGAAAACACACAAAAGATATATATAT [CACACA_site2683] | 9.01 ± 0.15
27 | ATATAATAAGGTTAAGCACACATATTACATATATAA [CACACA_site9110] | 8.35 ± 0.23
28 | ATATAAAATACATGGGTGCAATATATTAAACAAATA [GTGCAC_site9421] | 11.2 ± 0.48
29 | TATAACATTTTTTTCAAAATAGCTTTAGAAATAAAG [CACACA_negctrl_site718] | 7.37 ± 0.54
30 | AAATTATAATATAATACACACATAAAAAAAAAATCA [CACACA_site3634] | 7.76 ± 0.45
31 | ACCAATAATATACATACACACATAAAGGTTTATATA [CACACA_site315] | 7.95 ± 0.44
32 | TTTAATTAAATATGTATATATATTCATGTATGTATA [GTGCAC_negctrl_site14] | 7.68 ± 0.26
33 | ATGTTACACCGACACACACACATAAAAAAACAAAAA [CACACA_site5750] | 8.15 ± 0.34
34 | TTATAATTTTAATGTGCACACAATTAAAATATTATA [CACACA_site5172] | 10.79 ± 0.085
35 | AAAAATGGAATTATCTGTACATATATAGTTTTTAAA [XGTACX_site5580] | 7.44 ± 0.33
36 | TAGATATATAAATACACACACATACACAAAAAAAAA [CACACA_site7652] | 8.21 ± 0.45
37 | TTTATTTTCCAAAGGGTGCACATAGTTGAAACGATA | 11.1 ± 0.44
38 | TATTTATATGTATATACATGCACATATATATGAAAC [TGCATGCA_site1005] | 8.35 ± 0.57
39 | AAAAATATAATATAATGTACACAAAAAAAAAAAAAT [XGTACX_site4914] | 8.18 ± 0.15
40 | GAAATGTATAAATCCATACACACATAAATTTTAATA [CACACA_site2364] | 7.58 ± 0.4
41 | TTAACATACACTCTAGTGCATATATATAACAAAATA [GTGCAC_site9724] | 10 ± 0.17
42 | AGTATTATATTTGTATGTACGTAGTAATATATAAAA [XGTACX_site528] | 7.86 ± 0.6
43 | TAATTAAATATTTCAGTGCATTATTTTATGATCCAT [GTGCAC_site9456] | 11.2 ± 0.76
44 | GAACTTTACAACCCAACACACAAAAAAGAAAAGAAA [CACACA_site1717] | 7.87 ± 0.46

Row | Sequence | gcPBM binding intensity (ln)
45 | AAATTTATGTGTGCCTGTACATATCAAAGATTTAAG [XGTACX_site8547] | 7.93 ± 0.34
46 | TGAAAAAAAAAATGCACACGCATACAGATAATATGT [CACACA_site4526] | 8.62 ± 0.51
47 | ATTTATTAATCATATACACACATATATTTGTATTTA [CACACA_site1336] | 7.67 ± 0.49
48 | AATACATATTCAAAGGTGCAAAATAAAAATATACAT [GTGCAC_site9743] | 11.2 ± 0.44
49 | TTGTTTGATATCTTTGTCACGAAAAAAATATATATA [GTGCAC_negctrl_site54] | 7.83 ± 0.64
50 | TATAATATATTCATGTGTACATATATTTCGAACATA [XGTACX_site1754] | 8.01 ± 0.2
51 | ATATAATATAACAATACGCACACGTATACAAAAAAA [CACACA_site3151] | 8.36 ± 0.41
52 | TAAAGGAAATAAAAAACATGCAAATATGAAATATAT [TGCATGCA_site745] | 7.61 ± 1.1
53 | ATGTGATAGAAGTACACACACATATGTATTTATAAT [CACACA_site5075] | 7.84 ± 0.59
54 | TCAAAAATTTATATAGTGCAATATATATATAATGTA | 10.6 ± 0.72
55 | AACCTTACACAAGGGGTGCAATATTATTTCGATAAA [GTGCAC_site9600] | 11.5 ± 0.66
56 | ATACAATTTATTTTAACACACGAATGAATTGATTAT [CACACA_site4160] | 7.76 ± 0.63
57 | CATGACATATCCTGTAGTACAACGTATATATAAGAT [XGTACX_site2577] | 7.8 ± 0.61
58 | ATTTTTAATATTATTACACACACTAATAAAAAAAAA [CACACA_site8265] | 7.96 ± 0.27
59 | AAATAATATTGAAAAGTGCATATTTTTGTTGATATA | 9.15 ± 0.21
60 | ATATATTTAAACTACACACGCATATCTTAGAAATAA [CACACA_site1272] | 7.77 ± 0.54
61 | AAAATAATATAAATAATATAAGTGAGCATATATATA [TGCATGCA_negctrl_site527] | 7.92 ± 0.72
62 | TAAATATATAAACACACACACATTAATACAGATATT [CACACA_site5851] | 7.72 ± 0.54
63 | TATTTCTTTTGGTTGGTGCATAAAATAATACAATAT [GTGCAC_site9916] | 11.2 ± 0.59
64 | AGAAGAAAAGAAATATGTACATAAACGTCTGAACTA [XGTACX_site1699] | 7.8 ± 0.71
65 | CTCATAGTTGGGTGCACACAAAAAATTAAAAAAATA [CACACA_site3032] | 11.1 ± 0.81
66 | AATCATAAACATTATGCACACAAAAATAAAAAAAAA [CACACA_site8289] | 9.81 ± 0.11

From the supplement of paper PMC11417369
